Results as given in the supplement of paper PMC8007513.
Structures can show the parent of a compound that is named as a salt. ± gives the standard error. Hit rate of the full screen: of about 1,300 compounds, about 130 (10%) showed an effect of 50% or more. This is one part of a sample in which strong results are shown more often than they occur.

System: Trichoderma virens ATCC 9645
Assay: growth yield (OD600) with compound + IPBC relative to untreated control; higher = less growth inhibition
Conditions: compound concentration: 100 uM, IPBC concentration: 200 ng/ml
In short: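 Trichoderma virens ATCC 9645 spores, from potato dextrose agar plates grown for 7 days, were brought to 15,000 spores ml^−1 in potato dextrose broth and dispensed as 100 μl aliquots into 96-well plates. Each aliquot received library compounds at 100 μM final, with or without a biocide at 200 ng ml^−1, before growth at 30 °C and OD600 readings on a BioTek EL800 at 40 h and 72 h. Growth is expressed relative to the control containing neither agent and represents means of duplicate screens.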

Row | Structure (SMILES) | growth yield (40 h) [%] | growth yield (72 h) [%]
1 | CN(Cc1ccc(C(C)(C)C)cc1)Cc1cccc2ccccc12 [Butenafine Hydrochloride] + CCCCNC(=O)OCC#CI [3-iodo-2-propynyl butylcarbamate (IPBC)] | 4.13 | 2.73
2 | O=C(O)c1cn(-c2ccc(F)cc2)c2cc(N3CCNCC3)c(F)cc2c1=O [Sarafloxacin] + CCCCNC(=O)OCC#CI [3-iodo-2-propynyl butylcarbamate (IPBC)] | 81.2 ± 6.8 | 98.2 ± 5.5
3 | O=C1NCCN1CCN1CCC(c2cn(-c3ccc(F)cc3)c3ccc(Cl)cc23)CC1 [Sertindole] + CCCCNC(=O)OCC#CI [3-iodo-2-propynyl butylcarbamate (IPBC)] | 5.24 ± 0.79 | 3.46 ± 0.1
4 | CCC1(c2cccc(O)c2)CCCCN(C)C1 (stereo unspecified) [Meptazinol hydrochloride] + CCCCNC(=O)OCC#CI [3-iodo-2-propynyl butylcarbamate (IPBC)] | 89.7 ± 3.6 | 92.5 ± 2.7
5 | Cc1cccc(N(C)C(=S)Oc2ccc3ccccc3c2)c1 [Tolnaftate] + CCCCNC(=O)OCC#CI [3-iodo-2-propynyl butylcarbamate (IPBC)] | 0 | 35.9 ± 0.84
6 | Cc1cccc(Nc2ccncc2S(=O)(=O)NC(=O)NC(C)C)c1 [Torsemide] + CCCCNC(=O)OCC#CI [3-iodo-2-propynyl butylcarbamate (IPBC)] | 95.3 | 114 ± 17
7 | CN(C/C=C/c1ccccc1)Cc1cccc2ccccc12 [Naftifine hydrochloride] + CCCCNC(=O)OCC#CI [3-iodo-2-propynyl butylcarbamate (IPBC)] | 13.2 ± 3 | 50 ± 2.2
8 | O=C([O-])c1ccccc1-c1c2cc(Br)c(=O)cc-2oc2[c]([Hg+])c([O-])c(Br)cc12.[Na+].[Na+].[OH-] [Merbromin] + CCCCNC(=O)OCC#CI [3-iodo-2-propynyl butylcarbamate (IPBC)] | 5.4 ± 0.64 | 3.99 ± 0.21
9 | O=C(Nc1ccccc1)OCC(CN1CCCCC1)OC(=O)Nc1ccccc1 (stereo unspecified) [Diperodon hydrochloride] + CCCCNC(=O)OCC#CI [3-iodo-2-propynyl butylcarbamate (IPBC)] | 77.4 ± 4.3 | 96.9 ± 1.7
10 | CC[C@@]1([C@@H]2O[C@@H]([C@H]3O[C@@](O)(CO)[C@H](C)C[C@@H]3C)C[C@@H]2C)CC[C@H]([C@]2(C)CC[C@]3(C[C@H](O)[C@@H](C)[C@@H]([C@@H](C)[C@@H](OC)[C@H](C)C(=O)O)O3)O2)O1 [Monensin sodium salt] + CCCCNC(=O)OCC#CI [3-iodo-2-propynyl butylcarbamate (IPBC)] | 79.4 ± 9.8 | 89.6 ± 9.2
11 | CN1CCCN(C(c2ccccc2)c2ccc(Cl)cc2)CC1 (stereo unspecified) [Homochlorcyclizine dihydrochloride] + CCCCNC(=O)OCC#CI [3-iodo-2-propynyl butylcarbamate (IPBC)] | 58.5 ± 2.2 | 89.9 ± 1.6
12 | C[C@@H](O[C@H]1OCCN(Cc2n[nH]c(=O)[nH]2)[C@H]1c1ccc(F)cc1)c1cc(C(F)(F)F)cc(C(F)(F)F)c1 [Aprepitant] + CCCCNC(=O)OCC#CI [3-iodo-2-propynyl butylcarbamate (IPBC)] | 113 ± 12 | 104 ± 8.8
13 | COC(=O)Nc1nc2cc(C(=O)c3cccs3)ccc2[nH]1 [Nocodazole] + CCCCNC(=O)OCC#CI [3-iodo-2-propynyl butylcarbamate (IPBC)] | 107 ± 2.9 | 109 ± 1.1
14 | CC(=O)OCC(=O)[C@@]1(O)CC[C@H]2[C@@H]3CCC4=CC(=O)C=C[C@]4(C)[C@@]3(F)[C@@H](O)C[C@@]21C [Isoflupredone acetate] + CCCCNC(=O)OCC#CI [3-iodo-2-propynyl butylcarbamate (IPBC)] | 87.8 ± 2.1 | 91.7 ± 1.1
15 | CC(C)(C)C(=O)OCOC(=O)[C@@H]1N2C(=O)[C@@H](NC(=O)[C@H](N)c3ccccc3)[C@H]2SC1(C)C [Pivampicillin] + CCCCNC(=O)OCC#CI [3-iodo-2-propynyl butylcarbamate (IPBC)] | 125 ± 1.3 | 119.9 ± 0.73
16 | CN(C)/N=N/c1[nH]cnc1C(N)=O [Dacarbazine] + CCCCNC(=O)OCC#CI [3-iodo-2-propynyl butylcarbamate (IPBC)] | 86.25 ± 0.48 | 93.03 ± 0.52
17 | CC(Cc1cccc(C(F)(F)F)c1)NCCOC(=O)c1ccccc1 (stereo unspecified) [Benfluorex] + CCCCNC(=O)OCC#CI [3-iodo-2-propynyl butylcarbamate (IPBC)] | 56.4 ± 1.8 | 81.8 ± 1.5
18 | CCOc1cc(CC(=O)N[C@@H](CC(C)C)c2ccccc2N2CCCCC2)ccc1C(=O)O [Repaglinide] + CCCCNC(=O)OCC#CI [3-iodo-2-propynyl butylcarbamate (IPBC)] | 104 ± 7.3 | 104 ± 4.8
19 | C=C1C[C@@H]2[C@H](CC[C@]3(C)C(=O)CC[C@@H]23)[C@@]2(C)C=CC(=O)C=C12 [Exemestane] + CCCCNC(=O)OCC#CI [3-iodo-2-propynyl butylcarbamate (IPBC)] | 63.5 ± 0.64 | 77.6 ± 1.5

Row | Structure (SMILES) | growth yield (40 h) [%] | growth yield (72 h) [%]
20 | CN(C/C=C/C#CC(C)(C)C)Cc1cccc2ccccc12 [Terbinafine] + CCCCNC(=O)OCC#CI [3-iodo-2-propynyl butylcarbamate (IPBC)] | 3.18 ± 0.64 | 2.94 ± 0.42
21 | C#CCN(C)Cc1ccccc1 [Pargyline hydrochloride] + CCCCNC(=O)OCC#CI [3-iodo-2-propynyl butylcarbamate (IPBC)] | 89.3 ± 4.5 | 95.5 ± 2.4
22 | CCCCCCNC(=O)n1cc(F)c(=O)[nH]c1=O [Carmofur] + CCCCNC(=O)OCC#CI [3-iodo-2-propynyl butylcarbamate (IPBC)] | 21.9 ± 0.95 | 31.4 ± 0.32
23 | CC(C(=O)O)c1ccc(C(=O)c2ccccc2)s1 (stereo unspecified) [Tiaprofenic acid] + CCCCNC(=O)OCC#CI [3-iodo-2-propynyl butylcarbamate (IPBC)] | 77.83 ± 0.32 | 83.38 ± 0.32
24 | OC(CCN1CCCCC1)(c1ccccc1)C1CCCCC1 (stereo unspecified) [Trihexyphenidyl-D,L Hydrochloride] + CCCCNC(=O)OCC#CI [3-iodo-2-propynyl butylcarbamate (IPBC)] | 101 ± 16 | 102 ± 8.6
25 | CNCCc1ccccn1 [Betahistine mesylate] + CCCCNC(=O)OCC#CI [3-iodo-2-propynyl butylcarbamate (IPBC)] | 88 ± 8.3 | 92 ± 5.6
26 | CN1CCN(C(c2ccccc2)c2ccc(Cl)cc2)CC1 (stereo unspecified) [Chlorcyclizine hydrochloride] + CCCCNC(=O)OCC#CI [3-iodo-2-propynyl butylcarbamate (IPBC)] | 76.9 ± 1.6 | 91.6 ± 2.6
27 | O=C(O)CCCC[C@@H]1SC[C@@H]2NC(=O)N[C@@H]21 [Biotin] + CCCCNC(=O)OCC#CI [3-iodo-2-propynyl butylcarbamate (IPBC)] | 85.3 ± 3.3 | 91.03 ± 0.84
28 | c1ccc2c(CC3=NCCN3)cccc2c1 [Naphazoline hydrochloride] + CCCCNC(=O)OCC#CI [3-iodo-2-propynyl butylcarbamate (IPBC)] | 87 ± 1.9 | 91.9
29 | COc1ccc([C@@H]2CC(=O)c3c(O)cc(O[C@@H]4O[C@H](CO[C@@H]5O[C@@H](C)[C@H](O)[C@@H](O)[C@H]5O)[C@@H](O)[C@H](O)[C@H]4O)cc3O2)cc1O [Hesperidin] + CCCCNC(=O)OCC#CI [3-iodo-2-propynyl butylcarbamate (IPBC)] | 86.41 ± 0.64 | 92.6 ± 2.2
30 | CCNCC(O)c1cccc(O)c1 (stereo unspecified) [Etilefrine hydrochloride] + CCCCNC(=O)OCC#CI [3-iodo-2-propynyl butylcarbamate (IPBC)] | 96.9 ± 3.5 | 98.1 ± 2.4
31 | O=C(NCNC(=O)NC1C(=O)NC(=O)N1CO)NC1C(=O)NC(=O)N1CO (stereo unspecified) [Imidurea] + CCCCNC(=O)OCC#CI [3-iodo-2-propynyl butylcarbamate (IPBC)] | 89 ± 7 | 92.5 ± 5.5
32 | O=c1[nH]c2ccccc2n1CCCN1CCC(n2c(=O)[nH]c3cc(Cl)ccc32)CC1 [Domperidone] + CCCCNC(=O)OCC#CI [3-iodo-2-propynyl butylcarbamate (IPBC)] | 63.5 ± 2.9 | 91.8 ± 2.4
33 | CCCc1cc(=O)[nH]c(=S)[nH]1 [Propylthiouracil] + CCCCNC(=O)OCC#CI [3-iodo-2-propynyl butylcarbamate (IPBC)] | 90.1 ± 11 | 93 ± 6.4
34 | CNCC[C@@H](Oc1cccc2ccccc12)c1cccs1 [(R)-Duloxetine hydrochloride] + CCCCNC(=O)OCC#CI [3-iodo-2-propynyl butylcarbamate (IPBC)] | 61.6 ± 3.8 | 90.3 ± 0.1
35 | CCCCCOC(=O)Nc1nc(=O)n([C@@H]2O[C@H](C)[C@@H](O)[C@H]2O)cc1F [Capecitabine] + CCCCNC(=O)OCC#CI [3-iodo-2-propynyl butylcarbamate (IPBC)] | 99.28 ± 0.48 | 98.58 ± 0.84
36 | Cc1cccc(CN2CCN(C(c3ccccc3)c3ccc(Cl)cc3)CC2)c1 (stereo unspecified) [Meclozine dihydrochloride] + CCCCNC(=O)OCC#CI [3-iodo-2-propynyl butylcarbamate (IPBC)] | 3.02 ± 1.1 | 3.78 ± 0.63
37 | CCCCN(CCCC)CCC(O)c1cc2c(Cl)cc(Cl)cc2c2cc(C(F)(F)F)ccc12 (stereo unspecified) [Halofantrine hydrochloride] + CCCCNC(=O)OCC#CI [3-iodo-2-propynyl butylcarbamate (IPBC)] | 13.8 ± 0.16 | 7.66 ± 1.1
38 | CCN1CCCC(OC(=O)C(c2ccccc2)c2ccccc2)C1 (stereo unspecified) [Piperidolate hydrochloride] + CCCCNC(=O)OCC#CI [3-iodo-2-propynyl butylcarbamate (IPBC)] | 85.5 ± 1.6 | 94.08 ± 0.73
